Bioassay records deposited in PubChem BioAssay by National Center for Advancing Translational Sciences (NCATS).
KB-V1 MDR tox: kills drug-selected multidrug resistant KB-V1 cells; KB-V1 MDR cells viability, CellTiter-Glo, 72 h; Potency, µM (series often up to 46.1 µM), actives largely listed as cytotoxic; 3.4% of 400,000 active; AID 1347076; note: potency is the fitted concentration of half-maximal effect; % is set by controls: 0 for no effect and ±100 for the full control effect; nearly all actives have a fitted effect of over 60% in size
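Cytotoxicity via CellTiter-Glo luminescence after 72 h compound exposure at 37 degrees C. Cells: drug-selected KB-V1 line, DMEM phenol-red free plus 10% FBS. Compounds tested at multiple concentrations; normalized data fitted to concentration-effect curves.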
SW480 rerep: induces DNA re-replication in SW480 colon adenocarcinoma cells; Potency, µM (highest dose often 46.1 µM), inactives show at the highest dose re-replication activation, usual class: activators; 1.8% of 340,000 active; AID 624297; SW480 DNA re-replication, Hoechst DNA content imaging, 48 h; note: potency is the fitted concentration of half-maximal effect; % of control where 0% means no effect; nearly all actives have a fitted effect of over 55% in size
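Treated cells incubate 48 hr (37 C, 5% CO2), are stained 40 min with Hoechst, and nuclear fluorescence is enumerated; a rise in nuclei with high DNA signal marks re-replication.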
Giardia killer: Giardia lamblia killing. Giardia lamblia trophozoite viability. activity change, % at 7.66 µM, hits read low. 0.15% of 340,000 active; in the data active = activity change below about -80%; inconclusive = between about -30% and that limit;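 note: parasites exposed to compound for two days anaerobically before the ATP read; % is set by controls: 0 for no effect and ±100 for the full control effect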
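Viability, read as ATP luminescence: trophozoites at 100 cells/well, compound added, 48 hrs anaerobic at 37 deg C, then 15-30 min room-temperature development before reading.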
MCF10A rerep: inducers of DNA re-replication in MCF 10A breast cells; MCF 10A DNA re-replication, Hoechst nuclear intensity, 48 h; Potency, µM (doses to about 46.1 µM), without a hit: at the highest dose activity, positive = re-replication, usual class: activators; 2.9% of 350,000 active; AID 624296; note: potency is the fitted concentration of half-maximal effect; % of control where 0% means no effect; nearly all actives have a fitted effect of over 50% in size
S-ASM inh: inhibitors of human secretory acid sphingomyelinase; P17405; placental ASM, HMU-PC fluorogenic substrate, 60 min; Potency, µM (top dose mostly 57.5 µM), without a hit: at the highest dose activity change, negative = inhibition, actives largely listed as inhibitors; 0.006% of 340,000 active; note: potency is the fitted concentration of half-maximal effect
Target sequence (P17405 47-631 limits assumed): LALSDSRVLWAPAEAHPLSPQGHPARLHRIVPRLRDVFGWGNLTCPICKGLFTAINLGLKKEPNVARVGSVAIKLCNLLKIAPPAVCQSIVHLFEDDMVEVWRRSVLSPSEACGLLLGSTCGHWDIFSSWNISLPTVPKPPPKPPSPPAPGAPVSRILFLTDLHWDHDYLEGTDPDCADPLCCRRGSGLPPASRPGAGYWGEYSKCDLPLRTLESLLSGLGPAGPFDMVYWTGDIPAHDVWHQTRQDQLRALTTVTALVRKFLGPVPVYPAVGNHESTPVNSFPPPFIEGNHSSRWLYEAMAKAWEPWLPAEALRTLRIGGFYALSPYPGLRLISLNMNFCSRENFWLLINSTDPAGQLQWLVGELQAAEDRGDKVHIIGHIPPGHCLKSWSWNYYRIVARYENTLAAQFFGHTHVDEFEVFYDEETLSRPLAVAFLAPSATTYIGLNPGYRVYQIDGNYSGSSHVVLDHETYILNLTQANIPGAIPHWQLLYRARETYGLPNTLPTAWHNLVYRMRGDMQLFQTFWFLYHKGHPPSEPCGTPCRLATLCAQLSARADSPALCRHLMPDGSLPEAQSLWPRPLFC
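qHTS format. ASM enzyme prepared from human placenta hydrolyses the fluorogenic substrate HMU-PC0 (9 uM final) over 60 min at 37 °C after a 10 min compound preincubation.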
KB-3-1 cytotox: KB-3-1 parental cell cytotoxicity; KB-3-1 viability, CellTiter-Glo ATP luminescence, 72 h; Potency, µM (top dose mostly 46.1 µM), hits mostly cytotoxic; 1.4% of 400,000 active; AID 1347075; note: potency is the fitted concentration of half-maximal effect; % is set by controls: 0 for no effect and ±100 for the full control effect; nearly all actives have a fitted effect of over 60% in size
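Here the drug-naive KB-3-1 line serves as comparator for MDR sub-line selectivity; cells received compound titrations, 72 h at 37 °C, then CellTiter-Glo readout.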
The depositor's hits bear a star; i = inactive; u = inconclusive; x = no result given; ! = not confirmed by another sample; [ ] = another dose, or the depositor's remark. An excerpt weighted towards active compounds, which were near 6.9% of everything screened. Unless noted, calls come from the whole dose curve; as a rule, active = well fitted curve in the direction sought with a large enough effect; inconclusive = small, poorly fitted or top-dose-only effect, or another doubt; inactive = no such curve, though single readings can be large; an effect the other way counts as inactive or inconclusive.

SMILES	KB-V1 MDR tox	SW480 rerep	Giardia killer	MCF10A rerep	S-ASM inh	KB-3-1 cytotox
COc1ccc(Cl)cc1-c1cc(C(=O)NCc2ccc(F)cc2)[nH]n1	i	x	x	x	x	i
Cn1nc(-c2ccccc2)c(C(=O)Nc2ccc(Cl)cc2)c1Cl	i	-1.1%	2.5	2.3%	-5.0%	i
O=C1C2C3C=CC(C3)C2C(=O)N1CCc1ccccc1 (centres undefined)	i	0.0%	9.5	15.8%	0.8%	i
O=C(c1ccc2ncsc2c1)N1CCN(c2cccc(C(F)(F)F)c2)CC1	u	u	-16.9	13µM*	-1.8%	u
Cc1cccc(CNc2ncnc3ccc(-c4ccoc4)cc23)c1	i	8.3%	-18.7	2.59µM*	-7.6%	i
COc1ccccc1Nc1nc(N)nc(CCl)n1	u	11.6µM*	-16.0	u	2.8%	i
CCCC1N=C2c3ccccc3N=C(SCC(=O)NCCc3ccc(Cl)cc3)N2C1=O (centres undefined)	i	x	x	x	x	i
CC(=O)NC(c1cccc([N+](=O)[O-])c1)c1ccc2cccnc2c1O (centres undefined)	u	u	-14.5	14.6µM*	0.8%	3.66µM*
C=CS(=O)(=O)N(Cc1ccccc1Br)[C@H](CO)CC(C)C	u	u	-1.9	15.5%	1.6%	23.1µM*!
N#CCCn1cc(/C=C(\C#N)c2nc3ccccc3s2)c(-c2ccc(F)cc2)n1	i	14.0%	2.4	10.1%	13.7%	i
CCOC(=O)c1ccc(NC(=O)CCNC(=O)c2ccc([N+](=O)[O-])cc2)cc1	14.6µM*	-5.1%	-1.8	6.2%	-0.1%	i
Cc1n(Cc2ccccc2)c2ccccc2[n+]1Cc1ccccc1	i	0.6%	4.0	16.3%	2.2%	6.51µM*
O=C(CCn1cccn1)Nc1ccc2c(c1)OCO2	i	-5.3%	6.8	2.0%	4.0%	i
CCC(=O)N1CCN(c2ccc(NC(=O)c3cc4ccccc4o3)cc2Cl)CC1	9.2µM*	-1.0%	-5.8	u	-9.9%	u
Cc1ccccc1-n1c2nc(=O)[nH]c(=O)c-2cc2c(Cl)cccc21	i	x	x	x	x	i
Cc1ccccc1-n1nc2c(c1NC(=O)c1ccco1)CS(=O)(=O)C2	i	-7.1%	-4.8	-1.5%	-2.6%	i
COc1ccc(-c2cc(-c3nnc(COC(=O)C4CC4)o3)c3ccccc3n2)cc1OC	u	20.6µM*	0.1	u	44.1%	u
COc1cc(/C=C/c2cccc[n+]2C)ccc1OCC(=O)Nc1ccccc1C	u	-5.9%	14.0	-3.4%	6.3%	i
N#CCCn1cc(C=C(C#N)C#N)c(-c2ccc(Cl)cc2)n1	i	u	-25.7	3.66µM*	-2.8%	i
Cc1oc(-c2ccc3c(c2)OCCO3)cc1C(=O)O	14.6µM*	-5.9%	-11.1	14.3%	4.0%	u
COc1ccccc1N1CCN(C(=O)c2oc3ccc(Br)cc3c2C)CC1	13µM*	u	16.1	16.4µM*	-12.7%	10.3µM*
OC(CBr)C[n+]1cc(Br)cc2ccccc21 (centres undefined)	i	x	x	x	x	i
Cn1nc(-c2ccccc2F)c2cc(C(=O)NCc3ccccc3Cl)sc21	i	x	x	x	x	i
CCN(CC)CCNC(=O)Cn1ncc2c3ccccc3n(Cc3ccc(Cl)cc3)c2c1=O	u	x	x	x	x	i
Cc1[nH][nH]c(=O)c1C(c1c(C)[nH][nH]c1=O)c1cn(C)c2ccccc12	i	25.0%	-25.1	2.9%	-6.7%	i
SMILES	KB-V1 MDR tox	SW480 rerep	Giardia killer	MCF10A rerep	S-ASM inh	KB-3-1 cytotox
CCCc1nc2ccccc2n2c(-c3ccc(C)cc3)c3c(=O)n(C)c(=O)n(C)c3c12	i	x	x	x	x	i
COc1ccc(/C(O)=C/c2nc3ccccc3n(-c3ccccc3)c2=O)cc1	i	u	3.1	8.2µM*	26.1%	i
CCc1ccc(/C=C2/SC(N3CCOCC3)=NC2=O)cc1	i	-38.1%	4.5	-1.6%	-5.0%	i
Cc1cnnc2ccccc12	i	x	x	x	x	i
c1coc(CN(Cc2ccco2)c2ncnc3c2oc2ccccc23)c1	16.4µM*	u	14.7	u	-17.5%	u
CCN(C[C@H]1N[C@@](CC)(C(=O)OC)[C@H]2C(=O)N(Cc3ccccc3)C(=O)[C@@H]12)C(=O)c1ccc(F)cc1	i	-1.4%[9.22 µM]	20.4	-5.6%	1.8%	i
COc1ccc(-c2cnn3c4c(c(C)nc23)CCN4C(C)C)cc1OC	2.06µM*	u	17.9	u	43.5%	i
COc1ccc(/C=N/Nc2nnc(-c3ncc[nH]3)c3ccccc23)cc1	u	1.6%	-5.7	9.1%	12.2%	i
Cc1noc(C)c1CSc1ccc2ccccc2n1	20.6µM*	-12.4%	1.2	u	-1.0%	i
Cc1nc(-c2ccccc2)sc1C(=O)/C=C/c1ccc(Cl)cc1	u	2.2%	-16.9	4.11µM*	-12.2%	u
N#CC1=C(N)Oc2cc(N)ccc2C1c1cc(Br)cs1 (centres undefined)	u	16.4µM*	0.7	u	-3.0%	8.2µM*
Cc1ccc(N2C(=O)CSC23C(=O)N(CC(=O)Nc2ccc(C(C)C)cc2)c2ccccc23)cc1C (centres undefined)	i	x	x	x	x	i
CSCCC1NC2(C(=O)Nc3c2ccc(Cl)c3C)[C@@H]2C(=O)N(C3CCCC3)C(=O)[C@H]12 (some centres undefined)	4.11µM*	u	-2.0	19.8%	u	u
Cc1ccc2sc3ccc(NC(=O)c4ccccc4Cl)cc3c(=O)c2c1	u	13µM*	-16.0	u	403.9%	u
Cc1sc2nc(C3CC3)nc(SCC(=O)N3CCc4ccccc4C3)c2c1C	5.8µM*	2.8%	1.1	u	-6.4%	i
CCc1c(C)sc2nc(C(C)C)nc(SCC(=O)N3CCc4ccccc4C3)c12	i	1.3%	-2.9	0.0%	-10.7%	i
COc1ccc(NC(=O)COCc2cc(-c3cccs3)on2)cc1	i	x	x	x	x	i
CC(C)[C@H](NC(=O)[C@@H]1Cc2c([nH]c3ccccc23)C2c3ccccc3C(=O)N21)C(=O)NCC1CCCO1 (some centres undefined)	i	u	-16.4	u	1.8%	i
CC(=O)Nc1ccc(S(=O)(=O)N2CCSc3ccccc32)cc1	i	3.66µM*	16.9	6.51µM*	-2.6%	5.8µM*
COC(=O)c1cccc(Nc2nc3ccccc3nc2C)c1	i	0.6%	0.2	u	19.7%	i
C(=C\c1nc2ccccc2nc1/C=C/c1ccc2c(c1)OCO2)/c1ccc2c(c1)OCO2	i	x	x	x	x	u
